Reference: PubChem BioAssay (Tox21)
A number with no mark means an inactive call. Records with an inconclusive call do not appear. Where a call stands in place of a potency, no number is given. Activity calls are given as the source filed them. Calls follow the shape of the dose curve; as a rule, active = well fitted curve in the direction sought with a large enough effect in the repeat runs; inconclusive = weak or mixed curves; inactive = no such curve, though single readings can be large; an effect the other way counts as inactive or inconclusive.

Legend:
[1] = A CellTox Green Cytotoxicity Assay to monitor cytotoxicity in HEK293 cells - 40 hour (AID 1224871); also: nearly all actives have a fitted effect of over 45% in size; also: potency is read from the fitted curve at half-maximal effect
Method in brief: (§1)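 Fluorescence from a DNA-binding dye excluded by viable cells was measured repeatedly in the same HEK293 wells (600 cells/well) during continuous compound exposure at 37 C. Each assay gives one read point: 0, 8, 16, 24, 32 or 40 h.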

[2] = qHTS RealTime-Glo MT Cell Viability Assay in HEK293 cells - 16 hour (AID 1224872); also: top concentration of the series differs between compounds; nearly all actives have a fitted effect of over 50% in size
Method in brief: (§2)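 Viability tracked continuously by luminescence as live cells reduce a prosubstrate for NanoLuc; HEK293 cells preincubated 5 h, compound-treated at 37 C, and read at 0, 8, 16, 24, 32 and 40 h.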

[3] = qHTS RealTime-Glo MT Cell Viability Assay in HepG2 cells - 8 hour (AID 1224873); also: nearly all actives have a fitted effect of over 55% in size
Method in brief: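 HepG2 cells (600/well) mixed with RealTime-Glo MT reagent, settled 5 h at 37 C/5% CO2 before compound addition. Nonlytic NanoLuc luminescence from viable-cell prosubstrate reduction read repeatedly during 40 h treatment at 37 C.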

[4] = A CellTox Green Cytotoxicity Assay to monitor cytotoxicity in HEK293 cells - 24 hour (AID 1224875); also: nearly all actives have a fitted effect of over 45% in size; also: potency is read from the fitted curve at half-maximal effect
Method in brief: as §1

[5] = A CellTox Green Cytotoxicity Assay to monitor cytotoxicity in HepG2 cells - 16 hour (AID 1224876); also: nearly all actives have a fitted effect of over 45% in size; also: potency is read from the fitted curve at half-maximal effect
Method in brief: (§3)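 Real-time cytotoxicity: fluorescence of a cell-impermeant cyanine dye binding DNA of dead HepG2 cells, measured repeatedly (0–40 h) during compound exposure at 37 C. Cells seeded 600/well with reagent, dosed after 5 h.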

[6] = qHTS RealTime-Glo MT Cell Viability Assay in HepG2 cells - 32 hour (AID 1224877); also: nearly all actives have a fitted effect of over 55% in size
Method in brief: (§4)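 Viability was tracked continuously by NanoLuc luminescence from prosubstrate reduced by living HepG2 cells, at successive time points over 40 h of compound exposure. Cells with reagent were preincubated 5 h at 37 °C before compound addition.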

[7] = A CellTox Green Cytotoxicity Assay to monitor cytotoxicity in HepG2 cells - 24 hour (AID 1224878); also: nearly all actives have a fitted effect of over 45% in size; also: potency is read from the fitted curve at half-maximal effect
Method in brief: as §3

[8] = A CellTox Green Cytotoxicity Assay to monitor cytotoxicity in HepG2 cells - 40 hour (AID 1224879); also: nearly all actives have a fitted effect of over 40% in size; also: potency is read from the fitted curve at half-maximal effect
Method in brief: as §3

[9] = qHTS RealTime-Glo MT Cell Viability Assay in HEK293 cells - 0 hour (AID 1224880)
Method in brief: (§5)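 Luminescence, which tracks viable cell number through reduction of the prosubstrate to a NanoLuc substrate, was read over continuous 37 C culture. Cells (600/well) were premixed with reagent and rested 5 h before 23 nL of compound in DMSO was pinned.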

[10] = A CellTox Green Cytotoxicity Assay to monitor cytotoxicity in HEK293 cells - 32 hour (AID 1224881); also: nearly all actives have a fitted effect of over 40% in size; also: potency is read from the fitted curve at half-maximal effect
Method in brief: as §1

[11] = A CellTox Green Cytotoxicity Assay to monitor cytotoxicity in HepG2 cells - 0 hour (AID 1224882); also: nearly all actives have a fitted effect of over 35% in size; also: potency is read from the fitted curve at half-maximal effect
Method in brief: as §3

[12] = A CellTox Green Cytotoxicity Assay to monitor cytotoxicity in HepG2 cells - 32 hour (AID 1224883); also: nearly all actives have a fitted effect of over 50% in size; also: potency is read from the fitted curve at half-maximal effect
Method in brief: as §3

[13] = A CellTox Green Cytotoxicity Assay to monitor cytotoxicity in HEK293 cells - 8 hour (AID 1224884); also: nearly all actives have a fitted effect of over 35% in size; also: potency is read from the fitted curve at half-maximal effect
Method in brief: as §1

[14] = qHTS RealTime-Glo MT Cell Viability Assay in HepG2 cells - 16 hour (AID 1224885); also: nearly all actives have a fitted effect of over 50% in size
Method in brief: as §4

[15] = qHTS RealTime-Glo MT Cell Viability Assay in HEK293 cells - 24 hour (AID 1224886); also: top concentration of the series differs between compounds; nearly all actives have a fitted effect of over 50% in size
Method in brief: as §2

[16] = qHTS RealTime-Glo MT Cell Viability Assay in HEK293 cells - 8 hour (AID 1224887)
Method in brief: as §5

[17] = A CellTox Green Cytotoxicity Assay to monitor cytotoxicity in HEK293 cells - 16 hour (AID 1224888); also: nearly all actives have a fitted effect of over 35% in size; also: potency is read from the fitted curve at half-maximal effect
Method in brief: as §1

[18] = qHTS RealTime-Glo MT Cell Viability Assay in HepG2 cells - 0 hour (AID 1224889); also: nearly all actives have a fitted effect of over 50% in size
Method in brief: as §4

[19] = qHTS RealTime-Glo MT Cell Viability Assay in HEK293 cells - 40 hour (AID 1224874); conditions: RealTime-Glo luminescence; max response: hits give low values; also: nearly all actives have a fitted effect of over 50% in size
Method in brief: as §5

[20] = A CellTox Green Cytotoxicity Assay to monitor cytotoxicity in HepG2 cells - 8 hour (AID 1224890); also: nearly all actives have a fitted effect of over 45% in size; also: potency is read from the fitted curve at half-maximal effect
Method in brief: as §3

| Structure (SMILES) | Potency [1] | Potency [2] | Potency [3] | Potency [4] | Potency [5] | Potency [6] | Potency [7] | Potency [8] | Potency [9] | Potency [10] | Potency [11] | Potency [12] | Potency [13] | Potency [14] | Potency [15] | Potency [16] | Potency [17] | Potency [18] | max response [19] [%] | Potency [20] |
| --- | --- | --- | --- | --- | --- | --- | --- | --- | --- | --- | --- | --- | --- | --- | --- | --- | --- | --- | --- | --- |
| CC(C)N=C=NC(C)C | inactive | inactive | inactive | inactive | inactive | inactive | inactive | inactive | inactive | inactive | inactive | inactive | inactive | inactive | inactive | inactive | inactive | inactive | – | – |
| NC(=O)CCCCC(N)=O | inactive | inactive | inactive | inactive | inactive | – | inactive | inactive | inactive | inactive | inactive | inactive | inactive | inactive | inactive | inactive | – | inactive | 1.27 | inactive |
| CCCCOCCOC(=O)c1cccnc1 | inactive | inactive | inactive | inactive | inactive | – | inactive | inactive | inactive | inactive | inactive | inactive | inactive | inactive | inactive | inactive | inactive | inactive | 0.954 | inactive |
| COc1ccc(-n2nc(C(F)F)cc2-c2ccc(S(C)=O)cc2)cc1 (stereo not drawn) | inactive | inactive | inactive | inactive | – | inactive | – | – | inactive | inactive | inactive | – | inactive | inactive | inactive | inactive | inactive | inactive | -24.7 | inactive |
| CCOC(=O)c1ccc(NC(=O)CN2CCCCC2)cc1 | inactive | inactive | inactive | inactive | inactive | inactive | inactive | inactive | inactive | inactive | inactive | inactive | inactive | inactive | inactive | inactive | inactive | – | – | – |
| C=CC(=O)NC(C)C | inactive | inactive | inactive | inactive | inactive | inactive | inactive | inactive | inactive | inactive | inactive | inactive | inactive | inactive | inactive | inactive | inactive | – | – | – |
| CCN(CC)c1ccc(C(=C2C=CC(=[N+](CC)CC)C=C2)c2ccc(S(=O)(=O)O)cc2S(=O)(=O)[O-])cc1 | inactive | inactive | inactive | inactive | inactive | – | inactive | inactive | inactive | inactive | inactive | inactive | inactive | inactive | inactive | inactive | inactive | inactive | -1.18 | – |
| O=C(O)CCC(=O)OC[C@@H](NC(=O)C(Cl)Cl)[C@H](O)c1ccc([N+](=O)[O-])cc1 | 21.3 µM (active) | inactive | inactive | – | 9.52 µM (active) | inactive | 19 µM (active) | 19 µM (active) | inactive | – | 19 µM (active) | 12 µM (active) | 21.3 µM (active) | inactive | inactive | inactive | – | – | 5.1 | 21.3 µM (active) |
| FC(F)(F)C(F)(F)C(F)(F)C(F)(F)CCI | inactive | inactive | inactive | inactive | inactive | – | inactive | inactive | inactive | inactive | inactive | inactive | inactive | inactive | – | inactive | inactive | inactive | -4.67 | inactive |
| CCOC(=O)C(C)O (stereo not drawn) | inactive | inactive | inactive | inactive | inactive | inactive | inactive | inactive | inactive | inactive | inactive | inactive | inactive | inactive | inactive | inactive | inactive | inactive | – | inactive |
| CC1CCCO1 (stereo not drawn) | inactive | inactive | inactive | inactive | inactive | inactive | inactive | inactive | inactive | inactive | inactive | inactive | inactive | inactive | inactive | inactive | inactive | inactive | – | inactive |
| O=C1[C@@H]2[C@H]3CC[C@H](C3)[C@@H]2C(=O)N1CCCCN1CCN(c2ncccn2)CC1 | inactive | inactive | inactive | inactive | – | inactive | – | – | inactive | inactive | inactive | – | inactive | inactive | inactive | inactive | inactive | inactive | -0.051 | – |
| CCCCCCCCCCCCCOS(=O)(=O)O | inactive | inactive | inactive | 24.5 µM (active) | – | inactive | – | – | inactive | – | inactive | – | inactive | inactive | inactive | inactive | inactive | inactive | -4.56 | inactive |
| CC1CCC(C(C)CS)CC1S (stereo not drawn) | 49 µM (active) | inactive | inactive | 43.6 µM (active) | inactive | – | inactive | inactive | inactive | 49 µM (active) | inactive | inactive | 49 µM (active) | inactive | inactive | inactive | – | inactive | 10.8 | inactive |
| ClC1=C(Cl)C1(Cl)Cl | inactive | inactive | inactive | inactive | inactive | – | inactive | inactive | inactive | inactive | inactive | inactive | inactive | inactive | inactive | inactive | inactive | – | -7.96 | inactive |
| CCCOC(=O)c1c(Cl)c(Cl)c(Cl)c(Cl)c1C(=O)OCCC | inactive | inactive | inactive | inactive | inactive | inactive | inactive | inactive | inactive | inactive | inactive | inactive | inactive | inactive | inactive | inactive | inactive | inactive | – | inactive |
| O=C(c1ccccc1)C1CCC1 | 24.5 µM (active) | inactive | inactive | 24.5 µM (active) | 38.9 µM (active) | – | 38.9 µM (active) | 27.5 µM (active) | inactive | 24.5 µM (active) | 38.9 µM (active) | 38.9 µM (active) | 38.9 µM (active) | inactive | inactive | inactive | 27.5 µM (active) | inactive | 13.2 | 38.9 µM (active) |
| O=C(O)c1cccc(Oc2ccccc2)c1 | inactive | inactive | inactive | inactive | inactive | – | inactive | inactive | inactive | inactive | inactive | inactive | inactive | inactive | inactive | inactive | inactive | inactive | -1.97 | inactive |
